PrPC surface inh: inhibitors of human cell surface prion protein PrPC. P04156. TR-FRET read-out. inhibition, % at 13.8 µM. hit rate 0.43% among 370,000; in the data active = inhibition above about 24%
PrP 5UTR inh: inhibition of PrP 5' UTR reporter expression. inhibition, % (no concentration beside the values). AID 488862. cell-based PrP 5' UTR mRNA reporter, plate reader. hit rate 0.35% among 340,000; in the data active = inhibition above about 52%
VHR inh abs: DUSP3 (human) phosphatase inhibition; P51452; recombinant VHR phosphatase, pNPP absorbance; hit rate 0.52% among 290,000; inhibition, % at 13.3 µM; in the data active = inhibition above about 50%
Target sequence (P51452 whole entry, looked up): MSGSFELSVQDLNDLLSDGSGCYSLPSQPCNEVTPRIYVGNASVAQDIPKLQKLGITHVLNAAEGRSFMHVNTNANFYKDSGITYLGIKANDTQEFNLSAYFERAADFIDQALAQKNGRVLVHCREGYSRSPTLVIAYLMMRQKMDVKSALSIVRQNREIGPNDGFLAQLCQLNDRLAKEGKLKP
Mtb hypoxia rep: Mtb hypoxia fluorescent reporter inhibition. M. tuberculosis hypoxia-regulated fluorescent reporter, fluorescence. hit rate 0.1% among 300,000. fluorescence inhibition, % (no concentration beside the values); in the data active = fluorescence inhibition mostly above about 23%, no sharp cut-off; inactive = mostly below about 17%
MazEF act: increases E. coli MazEF RNase cleavage of RNA; P0AE70; FAM/BHQ RNA-DNA oligo cleavage fluorescence, 5 h; activation, % at 20 µM; hit rate 0.32% among 350,000; AID 504720; in the data active = activation above about 50%
Target sequence (P0AE70 whole entry, looked up): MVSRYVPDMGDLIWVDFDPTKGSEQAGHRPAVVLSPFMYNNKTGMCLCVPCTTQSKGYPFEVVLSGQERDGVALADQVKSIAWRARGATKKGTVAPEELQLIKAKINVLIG
SARS 3CLpro inh: SARS-CoV 3CLpro protease inhibition; P0C6X7; inhibition, % at 6 µM; AID 1706; hit rate 0.14% among 290,000; recombinant SARS-CoV 3CLpro, quenched FRET peptide cleavage; in the data active = inhibition above about 12%
PrP 5UTR single: prion 5' UTR mRNA inhibition, cherry-pick retest | shares compounds with PrP 5UTR inh | cell-based prion protein 5' UTR reporter, plate reader | inhibition, % at 2.5 µM | hit rate 48% among 1,100 | AID 504592; in the data active = inhibition above about 54%
Each line names hits and unclear results; the compound was inactive in the other large screens (follow-up assays come after a bar, where shown). Sampled rows, rich in hits. Any-hit rate of the full collection: about 1.5%.

Oc1ccc(C=NNc2cc(N3CCOCC3)nc(N3CCOCC3)n2)c(O)c1	none (no result: PrPC surface inh, PrP 5UTR inh, VHR inh abs, MazEF act, SARS 3CLpro inh)
CCOc1ccc(C(=O)C(c2ccccc2)N2CCOCC2)cc1 (stereo unspecified)	PrP 5UTR inh 81.7 | PrP 5UTR single inactive
CCOC(=O)NC(=O)/C(C#N)=N/Nc1c(F)cccc1F	PrP 5UTR inh 61.1 (no result: Mtb hypoxia rep) | PrP 5UTR single inactive
CCC(C)(C)c1ccc(Oc2ccc(N)cc2)cc1	PrP 5UTR inh 87.3 | PrP 5UTR single 88.5
COc1cccc(-n2cnc3scc(-c4cccs4)c3c2=O)c1	none (no result: Mtb hypoxia rep)
CCn1c(SCC(=O)Nc2ccc(N(C)C)cc2)nnc1-c1cccc(C)c1	PrP 5UTR inh 63.9 (no result: Mtb hypoxia rep) | PrP 5UTR single inactive
COc1ccc(N/C=C2\CCOC2=O)cc1	none
CC(C)=CCC[C@](C)(O)C1CC[C@]2(C)C1C(O)CC1[C@@]3(C)CCC(OC4OC(CO)C(O)C(O)C4OC4OC(CO)C(O)C(O)C4O)C(C)(C)C3CC[C@]12C (stereo partly specified)	none (no result: PrPC surface inh, PrP 5UTR inh, VHR inh abs, MazEF act, SARS 3CLpro inh)
CC(NC(=O)c1nc[nH]c1C(=O)NC(Cc1ccccc1)C(=O)OCc1ccccc1)c1ccccc1 (stereo unspecified)	none (no result: PrPC surface inh, PrP 5UTR inh, VHR inh abs, MazEF act, SARS 3CLpro inh)
C#CCOCCOCCOCCNc1nc(N2CCN(C(=O)CCCCCCCCCCNC(=O)Cn3cc(CC(C)O)nn3)CC2)nc(N2CCN(C(=O)CCCCCCCCCCNC(=O)C(CCCCN)n3cc(CCCC(=O)O)nn3)CC2)n1 (stereo unspecified)	none (no result: PrPC surface inh, PrP 5UTR inh, VHR inh abs, MazEF act, SARS 3CLpro inh)
O=C(NC1CCCCC1)c1cc(C(=O)c2ccccc2Br)c[nH]1	PrP 5UTR inh 71 | PrP 5UTR single inactive
CC1CC2=C(CC1C=NNC(N)=S)C(C)(C)CCC2 (stereo unspecified)	none (no result: PrPC surface inh, PrP 5UTR inh, VHR inh abs, MazEF act, SARS 3CLpro inh)
C=CCCC1(CC(C)C)C(=O)NC(=S)NC1=O	PrP 5UTR inh 90.8 (no result: VHR inh abs, Mtb hypoxia rep, SARS 3CLpro inh) | PrP 5UTR single inactive
CCOc1cc(C=NNC(=O)CCn2nc(C)cc2C)ccc1O	none (no result: PrPC surface inh, PrP 5UTR inh, VHR inh abs, MazEF act, SARS 3CLpro inh)
Nc1nnnn1N=C/C=C/c1ccccc1	none (no result: PrPC surface inh, PrP 5UTR inh, VHR inh abs, MazEF act, SARS 3CLpro inh)
Nc1ncnc(Oc2cccc3cccnc23)c1[N+](=O)[O-]	PrP 5UTR inh 67 | PrP 5UTR single inactive
CNC(=O)Oc1ccc(-c2cn3cc(C)ccc3n2)cc1	PrP 5UTR inh 57.1 | PrP 5UTR single 53.9
C[C@]12CC[C@H](O)C[C@H]1CC[C@@H]1[C@@H]2CC[C@]2(C)[C@@H](C3=CC(=O)OC3)CC[C@]12O	PrP 5UTR inh 77 (no result: VHR inh abs, Mtb hypoxia rep, SARS 3CLpro inh) | PrP 5UTR single 84
CC1CN(C(C)CO)C(=O)c2cc(NC(=O)NC3CCCCC3)ccc2OC1CN(C)C(=O)Nc1ccc(C(F)(F)F)cc1 (stereo unspecified)	none (no result: PrPC surface inh, PrP 5UTR inh, VHR inh abs, MazEF act, SARS 3CLpro inh)
COc1cc(OC)nc(Nc2nc(C(N)c3ccccc3)cs2)n1 (stereo unspecified)	none (no result: PrP 5UTR inh, VHR inh abs, Mtb hypoxia rep, MazEF act, SARS 3CLpro inh)
COc1cc(NC(=O)c2cccs2)c(C(=O)OCC(=O)c2cc(C)n(-c3ccc(F)cc3)c2C)cc1OC	none
NC(=O)c1cc2c3ccccc3ccn2c1-c1ccccc1	PrP 5UTR inh 71.5, VHR inh abs 64.4, MazEF act 51.0 | PrP 5UTR single 90.3
COc1ccc(-c2nsc3c(N4CCCCC4)ncnc23)cc1	PrP 5UTR inh 72.2 | PrP 5UTR single 70.0
COc1ccc(C2/C(=C(/O)c3ccc(Cl)cc3)C(=O)C(=O)N2CCN2CCOCC2)c(OC)c1 (stereo unspecified)	PrP 5UTR inh 63 (no result: Mtb hypoxia rep) | PrP 5UTR single inactive
CCOC(=O)C1=CN(Cc2ccco2)S(=O)(=O)N(C)C1c1ccc2ccccc2c1 (stereo unspecified)	PrP 5UTR inh 55 (no result: VHR inh abs, SARS 3CLpro inh) | PrP 5UTR single inactive
CC(=O)OC1CC(OC2C(O)CC(OC3C(O)CC(OC4CCC5(C)C(CCC6C5CC(O)C5(C)C(C7=CC(=O)OC7)CCC65O)C4)OC3C)OC2C)OC(C)C1OC1OC(CO)C(O)C(O)C1O (stereo unspecified)	PrP 5UTR inh 90 (no result: VHR inh abs, Mtb hypoxia rep, SARS 3CLpro inh) | PrP 5UTR single 90
O=C(c1cc(S(=O)(=O)NCc2ccco2)ccc1Br)N1CCOCC1	PrP 5UTR inh 79.2 (no result: VHR inh abs, SARS 3CLpro inh) | PrP 5UTR single inactive
CC(C)C1COC(c2cccc(C3=NC(C(C)C)CO3)n2)=N1 (stereo unspecified)	none (no result: PrPC surface inh, PrP 5UTR inh, VHR inh abs, MazEF act, SARS 3CLpro inh)
CSCCC(NC(=O)OC(C)(C)C)c1nnc(SCC(N)=O)o1 (stereo unspecified)	none (no result: PrPC surface inh, PrP 5UTR inh, VHR inh abs, MazEF act, SARS 3CLpro inh)
CCCOc1ccc(C(=O)ON=C(CC)c2ccc(C)cc2)cc1	none (no result: PrPC surface inh, PrP 5UTR inh, VHR inh abs, MazEF act, SARS 3CLpro inh)

Assay outcomes (PubChem)
